Out of some 69,000 compounds screened, about 1,000 (1.4%) showed an effect of 50% or more. The full list was thinned out, with strong results kept by preference.
System: Leishmania donovani
Assay: Leishmania intramacrophage assay
Format: functional, organism-based
Design: scale not given: in the data most compounds retested in dose-response had high values

## O=C(NC1CC1)c1ccn(COc2c(Cl)cccc2Cl)n1
30.3 µM, […]
  Percent Effect: 26.41%

## CC(C)C1CN(C(=O)c2ccccc2)CCS1 (configuration not stated)
30.3 µM, […]
  Percent Effect: -6.451%

## Cc1ccc([C@]2(O)CC[C@H]3CN(Cc4cccc(Cl)c4Cl)C[C@H]32)nc1.O=C(O)CC(O)(CC(=O)O)C(=O)O
30 µM, 30.03 µM
  Percent Effect: 12.17%

## Cc1ccc([C@]2(O)CC[C@H]3CN(Cc4cc(C)c(O)c(C)c4)C[C@H]32)nc1.O=C(O)CC(O)(CC(=O)O)C(=O)O
30 µM, 30.03 µM
  Percent Effect: 50.06%

## Cc1cc(-c2cnc(N3CCSCC3)nc2C(C)C)on1
30.3 µM, […]
  Percent Effect: -38.52%

## Cn1cnc2c1CCN(CC(=O)N(Cc1ccsc1)C1CC1)C2
30.3 µM, […]
  Percent Effect: 1.808%

## CC1(C)CC(=O)c2cnc3nc(N4CCCCC4)nc(O)c3c2C1
30.3 µM, […]
  Percent Effect: 10.62%

## Cc1cccc(CS(=O)(=O)Cc2ccn(C)c(=O)c2)c1
30.3 µM, […]
  Percent Effect: 18.93%

## O=C(c1cc2c([nH]c1=O)CCC2)N1CCCCCC1c1ccncc1 (configuration not stated)
30.3 µM, […]
  Percent Effect: 26.35%

## CC(O)c1cccc(Nc2nc(NCCO)c3ccccc3n2)c1 (configuration not stated)
30.3 µM, […]
  Percent Effect: 37.25%

## CCN(CC)c1nc(Nc2cccc(C(C)O)c2)nc2ccccc12 (configuration not stated)
30.3 µM, […]
  Percent Effect: 66.27%

## CCN(CC)c1nc(Nc2cccc(C(=O)O)c2)nc2ccccc12
30.3 µM, […]
  Percent Effect: 3.255%

## CCn1ncc(S(=O)(=O)N[C@@H]2CCC[C@@H](n3ccnc3)[C@@H]2O)c1C
30.3 µM, […]
  Percent Effect: 16.74%

## NCCC(=O)N1CCC2(CC1)CN(C(=O)c1ccc(Cl)cc1)CCO2
30.3 µM, […]
  Percent Effect: 0.3697%

## Cc1ccc(C(=O)N2CCC3(CCCCC3)C2)c(=O)[nH]1
30.3 µM, […]
  Percent Effect: 56.07%

## Cc1ccc(C(=O)N2CCC3(CCCC3)CC2)c(=O)[nH]1
30.3 µM, […]
  Percent Effect: 27.16%

## Cc1ccc(C(=O)N2CCOC3(CCCC3)C2)c(=O)[nH]1
30.3 µM, […]
  Percent Effect: 4.345%

## Cc1ccc(C(=O)N2CCC(Oc3ccc(C)c(C)c3)CC2)c(=O)[nH]1
30 µM
  Percent Effect: 57.43%

## COc1ccc(OC2CCN(C(=O)c3ccc(C)[nH]c3=O)CC2)cc1
30 µM
  Percent Effect: 26.55%

## Cc1ccc(C(=O)N2CCC(Oc3ccccc3)CC2)c(=O)[nH]1
30 µM
  Percent Effect: 12.56%

## COCCCC(=O)N1CCC(Nc2cccnn2)CC1
30 µM
  Percent Effect: -18.1%

## CNC(=O)[C@H]1CC[C@@H]2[C@@H](CCN2CCOCc2ccccc2)O1.O=C(O)C(F)(F)F
30.3 µM, […]
  Percent Effect: 45.25%

## Cc1cc(NC2CCc3nc(C(C)C)nn3C2)n2ncnc2n1 (configuration not stated)
30.3 µM, […]
  Percent Effect: -19.33%

## CC[C@@H](C)[C@H](NC(=O)Cn1ccc2c(Cl)cccc21)C(=O)O
30.3 µM, […]
  Percent Effect: 7.093%

## Cc1nnc(C(C)N(C)Cc2c(C)nn(-c3ccccc3)c2C)o1 (configuration not stated)
30.3 µM, […]
  Percent Effect: 15.94%

## CCc1nnc(C(C)N(C)Cc2c(C)nn(-c3ccccc3)c2C)o1 (configuration not stated)
30.3 µM, […]
  Percent Effect: 21.58%

## Cc1nnc(C(C)N(C)Cc2c(C)nn(-c3ccccc3C)c2C)o1 (configuration not stated)
30.3 µM, […]
  Percent Effect: 60.72%

## O=C(NCC1(O)CCC1)c1cccc(-n2cccn2)c1
30.3 µM, […]
  Percent Effect: 0.6562%

## O=S1(=O)N=C(SCc2ccc(Cl)cc2)Nc2ccc(F)cc21
30 µM, 30.03 µM
  Percent Effect: 63.48%

## O=C(CSC1=NS(=O)(=O)c2cc(F)ccc2N1)Nc1ccc(Cl)cc1
30.3 µM, […]
  Percent Effect: 3.738%

## O=C(CSC1=NS(=O)(=O)c2cc(F)ccc2N1)c1ccc(Cl)cc1
30 µM, 30.03 µM
  Percent Effect: 37.27%

## CC(C)(C)c1cn(CC2CCCN(c3cnc4ccccc4n3)C2)nn1 (configuration not stated)
30.3 µM, […]
  Percent Effect: 23.01%

## CN(C)C(=O)CN1CCC2(CC1)CC(=O)c1ccc3ccccc3c1O2
30.3 µM, […]
  Percent Effect: 36.93%

## CCOC(=O)CN1CCC2(CC1)CC(=O)c1ccc3ccccc3c1O2
30.3 µM, […]
  Percent Effect: 52.56%

## NC(=O)CN1CCC2(CC1)CC(=O)c1ccc3ccccc3c1O2
30.3 µM, […]
  Percent Effect: 11.62%

## Cc1nc(NC(=O)C2(C)CN(C)CCO2)sc1C.Cl (configuration not stated)
30.3 µM, […]
  Percent Effect: 1.58%

## Cc1nc(Nc2ncc(C)s2)cc(C2CCCN2)n1.Cl (configuration not stated)
30.3 µM, […]
  Percent Effect: 56.27%

## Cc1nc(Nc2nccs2)cc(C2CCCN2)n1.Cl (configuration not stated)
30.3 µM, […]
  Percent Effect: 34.17%

## Cc1nc(Nc2nnc(C)s2)cc(C2CCCN2)n1.Cl (configuration not stated)
30.3 µM, […]
  Percent Effect: -1.301%

## CCOc1c(Cl)cc(/C=C/c2ncc(C(=O)O)s2)cc1OC
30 µM
  Percent Effect: 26.63%

## COc1cc(/C=C/c2ncc(C(=O)O)s2)cc(Cl)c1OC
30 µM
  Percent Effect: -16.83%

## COc1cc(/C=C/c2ncc(C(=O)O)s2)cc(Cl)c1O
30 µM, 30.03 µM
  Percent Effect: 50.87%

## O=C1CNc2ncnc(Nc3cccc(Cn4cccn4)c3)c2N1
30.3 µM, […]
  Percent Effect: 32.36%

## O=C(Nc1ccccc1OCCc1ccccn1)N1CCOCC(O)C1 (configuration not stated)
30.3 µM, […]
  Percent Effect: 34.91%

## O=C(Nc1ccccc1OCCc1ccccn1)N1CC[C@@H](O)C1
30.3 µM, […]
  Percent Effect: -41.47%

## O=C(Nc1ccccc1OCCc1ccccn1)N1CCOCC1
30.3 µM, […]
  Percent Effect: 51.44%

## CC(C)CN1C(=O)C2(CCN(Cc3ccoc3)C2)c2ccccc21.O=C(O)C(F)(F)F (configuration not stated)
30.3 µM, […]
  Percent Effect: -1.91%

## CC(C)CN1C(=O)C2(CCN(Cc3cccs3)C2)c2ccccc21.O=C(O)C(F)(F)F (configuration not stated)
30.3 µM, […]
  Percent Effect: 1.991%

## O=C(O)C(F)(F)F.c1cnc(N2CCC3(CC2)CN(CC2CC2)c2ccccc23)nc1
30 µM, 30.03 µM
  Percent Effect: 24.73%

## O=C(O)C(F)(F)F.O=C(O)C(F)(F)F.OCCN1CC2(CCN(CC3CC3)CC2)c2ccccc21
30.3 µM, […]
  Percent Effect: 75.39%

## CC(C)CN1C(=O)C2(CCN(CC3CCOCC3)C2)c2ccccc21.O=C(O)C(F)(F)F (configuration not stated)
30.3 µM, […]
  Percent Effect: 64.12%

## O=C(O)C(F)(F)F.O=C1CC2(CCN(CC3CCOC3)CC2)c2ccccc2N1CC1CC1 (configuration not stated)
30.3 µM, […]
  Percent Effect: 8.748%

Reference: ChEMBL document CHEMBL3988442, “University of Dundee, Small-Polar-MMV Screening Library” (2021)
